These results are taken from PubChem BioAssay (NCATS).

The nature of test [1]: AP1 Signaling Pathway (AID 357).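 Note: ME-180 reporter cells stimulated with EGF at its EC50 level; % is set by controls: 0 for no effect and ±100 for the full control effect.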 The settings on record: ME-180 AP-1-bla reporter, EGF-induced, beta-lactamase ratio, 5 h. The essentials:
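In this screen, ME-180 cells in Opti-MEM with 0.5% dialyzed FBS received EC50 EGF and compound titrations for 5 h. AP-1 reporter beta-lactamase was detected via CCF4 ratio, giving AC50 for positive and negative modulators.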

Test [2] has as its target Cytochrome P450 1A2 (Homo sapiens) (UniProt P05177). The test is described as follows: p450-cyp1a2 (AID 410; calls by dose curve; note: potency is the fitted concentration of half-maximal effect;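 for activity change, negative = inhibition: -100% = full effect of reference inhibitor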). The settings on record: recombinant CYP1A2, luciferin-ME demethylation, luminescence; series mostly up to 57 µM. The essentials:
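Luminescent readout of luciferin formed from Luciferin-ME by human CYP1A2; data normalized against complete inhibition by 57 uM furafylline. Enzyme 20nM, substrate 100uM at Km, 100mM KPO4 buffer, 60 min reaction at room temperature.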

Test [3] in a line: NFAT Signaling Pathway (AID 444).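 Note: carbachol stimulus at about its EC50 of 1 µM final; % is set by controls: 0 for no effect and ±100 for the full control effect.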 Particulars: Jurkat NFAT-bla M1, carbachol, beta-lactamase ratio, 5 h. The essentials: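 Jurkat cells with NFAT-driven β-lactamase reporter and co-expressed M1 receptor, stimulated with carbachol (final 1 uM, ~EC50), compound titration, 5 h at 37 °C. CCF4 loaded 1 h at RT; 460/530 nm ratio gave %activity and AC50.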
Test [4] can be described thus: Stat Signaling Pathway (AID 446).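 Note: ME-180 cervical cancer cells given 40 pM IL-6 alongside compound; SIE-controlled beta-lactamase reporter measured as 460/530 nm FRET emission ratio; % is set by controls: 0 for no effect and ±100 for the full control effect.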 The settings on record: ME-180 SIE beta-lactamase reporter, IL-6 stimulated, 5 h. An outline of the steps: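 Screening format detects activators and inhibitors alike: ME-180 SIE-bla cells stimulated at 40 pM IL-6 for 5 hrs with compound, then dual-emission beta-lactamase read at 405 nm excitation.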
Test [5] deals with Glucocorticoid receptor (Homo sapiens) (UniProt P04150). The test is described as follows: GR-GFP Redistribution (AID 450;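 active = compounds whose dose series gives a full or clear partial fitted curve of increased nuclear translocation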; note: potency is the fitted concentration of half-maximal effect). Particulars: U2OS GR-GFP nuclear translocation, laser cytometry, 2 h.
Sequence of Glucocorticoid receptor (Homo sapiens) (P04150 whole entry, looked up, the tested form may be a part): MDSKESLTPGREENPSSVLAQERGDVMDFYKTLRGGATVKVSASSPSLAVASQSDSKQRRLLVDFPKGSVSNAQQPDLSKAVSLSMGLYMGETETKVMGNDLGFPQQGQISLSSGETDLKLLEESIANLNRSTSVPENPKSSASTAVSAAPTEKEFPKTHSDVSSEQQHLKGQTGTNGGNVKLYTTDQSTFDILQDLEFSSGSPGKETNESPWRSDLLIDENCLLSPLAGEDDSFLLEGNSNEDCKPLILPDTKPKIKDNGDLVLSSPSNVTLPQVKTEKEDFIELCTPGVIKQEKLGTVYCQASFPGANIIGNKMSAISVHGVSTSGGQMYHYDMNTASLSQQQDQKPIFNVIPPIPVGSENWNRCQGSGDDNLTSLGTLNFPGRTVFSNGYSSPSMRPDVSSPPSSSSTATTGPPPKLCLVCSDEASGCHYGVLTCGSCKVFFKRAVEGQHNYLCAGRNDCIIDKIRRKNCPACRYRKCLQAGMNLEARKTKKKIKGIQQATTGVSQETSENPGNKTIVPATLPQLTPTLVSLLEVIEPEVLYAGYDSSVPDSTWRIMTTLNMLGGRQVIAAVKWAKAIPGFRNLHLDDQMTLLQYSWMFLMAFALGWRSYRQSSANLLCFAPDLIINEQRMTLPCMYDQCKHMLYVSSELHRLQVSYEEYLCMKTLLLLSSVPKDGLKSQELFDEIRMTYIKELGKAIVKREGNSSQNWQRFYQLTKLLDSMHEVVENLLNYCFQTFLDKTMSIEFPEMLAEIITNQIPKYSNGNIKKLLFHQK
The target is the same in test [6]. The test is described as follows: GR-EFC Redistribution (AID 451; calls by dose curve; note: potency is the fitted concentration of half-maximal effect). Particulars: CHO-K1 GR-EFC translocation, beta-gal luminescence, 2 h. An outline of the steps: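 CHO-K1 cells expressing nuclear EA and GR-ED fragments of b-gal; compounds titrated up to 46 uM final, 2 h at 37 C. GR nuclear translocation read as complemented b-gal luminescence after 1 h RT detection.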

Test [7] has as its target Mitogen-activated protein kinase 10 (Mus musculus) (UniProt Q61831). Description: JNK3 AlphaScreen Assay (AID 530).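 Note: kinase came from lysate of stimulated human HepG2 cells; signal reports phosphorylation of biotinylated GST-cJun 1-79 at Ser73 with 10 µM ATP; % is set by controls: 0 for no effect and ±100 for the full control effect.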 Particulars: JNK3 lysate, c-Jun phosphorylation; series mostly up to 57.1 µM. The essentials:
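Pre-activated (IL-1β/TNFα) JNK3 in HepG2 lysates phosphorylates biotin-GST-cJun(1-79), 10 uM ATP; anti-phospho-cJun(Ser73) AlphaScreen read at room temperature, pH 7.6 Tris buffer. Compounds pre-incubated 15 min as titrations.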

In test [8] the target is 3',5'-cyclic-AMP phosphodiesterase 4B (Homo sapiens) (UniProt Q07343). Description: qHTS Assay for Inhibitors of PDE-IV (AID 607; active = well fitted activation curve with a large enough effect in the main read-out, with a control signal flat, not every such curve was filed as active; note: % of control where 0% means no effect). Particulars: HEK293 ACTOne CNG channel cells, membrane potential fluorescence; series mostly up to 22.9 µM. An outline of the steps: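 The readout is membrane depolarisation from a cAMP-sensing CNG channel, detected with a potential dye at ex 535/em 590. Cells were HEK293-derived (endogenous PDE-IV) at 1000 cells/well, titrated up to 22.9 uM final.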
Sequence of 3',5'-cyclic-AMP phosphodiesterase 4B (Homo sapiens) (Q07343 whole entry, looked up): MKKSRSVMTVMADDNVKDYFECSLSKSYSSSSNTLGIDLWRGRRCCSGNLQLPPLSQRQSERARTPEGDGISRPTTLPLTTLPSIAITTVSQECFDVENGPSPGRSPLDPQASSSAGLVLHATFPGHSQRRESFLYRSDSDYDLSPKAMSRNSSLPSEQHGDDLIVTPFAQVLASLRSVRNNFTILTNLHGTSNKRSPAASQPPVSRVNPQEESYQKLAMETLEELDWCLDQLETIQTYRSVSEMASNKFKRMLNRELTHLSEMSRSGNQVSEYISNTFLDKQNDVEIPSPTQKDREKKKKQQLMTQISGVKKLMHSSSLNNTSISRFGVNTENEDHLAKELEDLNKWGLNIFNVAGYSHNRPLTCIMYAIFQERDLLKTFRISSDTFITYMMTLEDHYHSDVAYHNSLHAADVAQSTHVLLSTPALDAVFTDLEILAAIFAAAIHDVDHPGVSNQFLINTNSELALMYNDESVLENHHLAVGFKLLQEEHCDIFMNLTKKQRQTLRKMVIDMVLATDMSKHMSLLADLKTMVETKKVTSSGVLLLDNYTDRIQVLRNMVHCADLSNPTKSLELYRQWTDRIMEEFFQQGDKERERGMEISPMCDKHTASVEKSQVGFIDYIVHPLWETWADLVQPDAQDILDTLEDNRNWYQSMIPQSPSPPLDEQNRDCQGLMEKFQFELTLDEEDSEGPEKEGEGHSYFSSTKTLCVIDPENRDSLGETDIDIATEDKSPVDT
Background: qHTS replaces the single test concentration by a dilution series.

Test [9] concerns the target Guanine nucleotide-binding protein G(i) subunit alpha-1 (Homo sapiens) (UniProt P63096). The test is described as follows: qHTS Assay for Inhibitors of RGS12 GoLoco Motif Activity (Green Fluorophore) (AID 879; active = well fitted curve in the direction sought with a large enough effect; an effect the other way counts as inactive or inconclusive;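 note: 0% = labeled peptide with Gαi1 and full inhibition = labeled peptide alone without protein; negative values mean loss of peptide binding seen as reduced polarization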). The settings on record: Galphai1/FITC-RGS12 GoLoco peptide, fluorescence polarization; series mostly up to 57.1 µM. An outline of the steps:
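Fluorescence polarization assay: 50 nM Gαi1 with 10 nM FITC-labeled RGS12 GoLoco peptide in 10 mM Tris pH 7.5, 150 mM NaCl, 0.1 mM GDP, 0.05% NP40, 10 min at room temperature with compound.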

In test [10] the target is Pyruvate kinase (Leishmania mexicana) (UniProt Q27686). Description: qHTS Validation Assay for Inhibitors of Leishmania Mexicana Pyruvate Kinase (AID 945; active = well fitted curve in the direction sought with a large enough effect; an effect the other way counts as inactive or inconclusive;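 note: 0% = DMSO only neutral control wells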). Particulars: purified L. mexicana pyruvate kinase, enzyme activity, E451W mutant enzyme; series mostly up to 57.5 µM. The essentials:
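The enzyme is a highly purified E451W mutant of LmPYK used at 0.2 nM. It converts 0.5 mM PEP and 0.1 mM ADP over 1 h at room temperature; product ATP is quantified by luciferase luminescence relative to DMSO controls.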

The target in test [11] is Pyruvate kinase PKM (Homo sapiens) (UniProt P14618). Description: qHTS Assay for Activators of Human Muscle Pyruvate Kinase (AID 954; active = well fitted curve in the direction sought with a large enough effect, not every such curve was filed as active;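 note: 0% = uninhibited enzyme and -100% = no enzyme or full thiadiazolimine inhibition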). Particulars: purified human muscle pyruvate kinase, luciferase-coupled luminescence, 1 h; series mostly up to 57.5 µM. An outline of the steps:
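Reaction: 0.1 nM purified PKM2 with 0.5 mM phosphoenolpyruvate and 0.1 mM ADP, room temperature, 1 h. Readout: luciferase-based ATP luminescence after stop reagent. Activators judged against a 0.3 nM enzyme column.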

In test [12] the target is alpha-glucosidase (Oryza sativa, rice) (UniProt Q653V4). The test is described as follows: Counterscreen for Glucocerebrosidase Inhibitors: qHTS Assay for Rice alpha-Glucosidase at pH 5.0 (AID 997; active = well fitted curve in the direction sought with a large enough effect; an effect the other way counts as inactive or inconclusive;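 note: 0% = full activity with enzyme and -100% = basal without enzyme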). The settings on record: rice alpha-glucosidase enzyme activity; series mostly up to 76.9 µM. An outline of the steps: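 Rice alpha-glucosidase (4 nM final) with 400 uM 4-methylumbelliferyl-alpha-D-glucopyranoside in citrate buffer pH 5.0, 20 min at room temperature, stopped at pH 10; fluorescence 365/440 nm, compounds 0.7 nM–77 uM, AC50 from Hill fits.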
In general terms: A counterscreen serves to expose hits that act by an unwanted route or on another target.

The nature of test [13]: qHTS Assay for Lipid Storage Modulators (AID 1519; calls by dose curve). Particulars: Drosophila S3 cells, BODIPY lipid droplet/cell ratio, laser cytometry, cells loaded with oleic acid; for activity change, negative = inhibition: at 25.7 µM (top of the series). The essentials:
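Cells seeded at 5,000 per well were treated with compounds over a concentration series and loaded with oleic acid (400 uM, as added). Lipid droplet fluorescence (488 nm excitation, 500-530 nm channel) was read by laser-scanning cytometry and normalized to 20 uM Triacsin C.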

Test [14] concerns the target ATP-dependent 6-phosphofructokinase (Trypanosoma brucei brucei) (UniProt O15648). Description: qHTS Assay to Find Inhibitors of T. brucei phosphofructokinase: hit validation (AID 492961; active = well fitted curve in the direction sought with a large enough effect; an effect the other way counts as inactive or inconclusive). The settings on record: T. brucei PFK, ADP-Glo luminescence; series mostly up to 24.3 µM. The essentials:
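Inhibition of parasite PFK is measured as reduced ADP formation, quantified via luciferase after ATP depletion. Assay used 0.1 mM ATP, 0.5 mM F6P, 1.25 nM enzyme, 45 min incubation.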

In test [15] the target is Luciferin 4-monooxygenase (Photinus pyralis) (UniProt P08659). The test is described as follows: Biochemical firefly luciferase enzyme assay for NPC (AID 624030; active = well fitted curve in the direction sought with a large enough effect; an effect the other way counts as inactive or inconclusive;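 note: purified P. pyralis luciferase at 10 nM with luciferin and ATP substrate; 0% = DMSO and -100% = full luciferase inhibition by PTC124 control; nearly all actives have a fitted effect of over 70% in size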). The settings on record: purified P. pyralis luciferase, luminescence, 5 min; series mostly up to 58.6 µM. An outline of the steps:
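Purified P. pyralis luciferase at 10 nM in 50 mM Tris Acetate (final), luminescence read within 5 minutes of enzyme addition to compounds. Activity normalised to PTC124 versus DMSO; concentration-response curves classed by r2, magnitude and activity.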

The nature of test [16]: qHTS profiling for inhibitors of Plasmodium falciparum proliferation (AID 504749; active = well fitted curve in the direction sought with a large enough effect; an effect the other way counts as inactive or inconclusive;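 note: 0% = DMSO vehicle and full inhibition = artemisinin control; nearly all actives have a fitted effect of over 60% in size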). The settings on record: P. falciparum in erythrocytes, SYBR Green DNA, 72 h, at 28.7 µM (top of the series). An outline of the steps: (§1)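 P. falciparum-infected erythrocytes (0.3% parasitemia, 2.5% hematocrit) incubated with compound 72 h at 37 C, 5% CO2. Parasite DNA detected by SYBR Green after lysis, overnight at room temperature; normalised to 0.29 uM artemisinin and DMSO.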

For a further test, the system named is AS120. Described as above. Particulars: P. falciparum in erythrocytes, SYBR Green DNA, 72 h; series mostly up to 28.7 µM. The essentials: as §1
The test system of the next test is CP238. The description is as above. Particulars: P. falciparum in erythrocytes, SYBR Green DNA, 72 h; series mostly up to 12.8 µM. The essentials:
as §1

In the next test the test system is FAB9. The test is described as above. The settings on record: P. falciparum in erythrocytes, SYBR Green DNA, 72 h; series mostly up to 12.8 µM. The essentials: as §1
Test [17] deals with Ubiquitin carboxyl-terminal hydrolase 1 (Homo sapiens) (UniProt O94782). Description: Inhibitors of USP1/UAF1: Pilot qHTS (AID 504865; active = well fitted curve in the direction sought with a large enough effect; an effect the other way counts as inactive or inconclusive;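 note: rhodamine fluorescence freed from ubiquitin-rhodamine substrate followed over time; top concentration of the series differs between compounds; % is set by controls: 0 for no effect and ±100 for the full control effect; nearly all actives have a fitted effect of over 35% in size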). The settings on record: purified USP1/UAF1, Ub-rhodamine cleavage fluorescence; series mostly up to 54.9 µM. An outline of the steps: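 Enzyme-free wells gave the negative control, while test wells held 1nM USP1/UAF1 preincubated with compound for 15 min at room temperature. Ub-Rho at 150nM final started the reaction, and fluorescence at 480/540 nm was recorded kinetically.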
Sequence of Ubiquitin carboxyl-terminal hydrolase 1 (Homo sapiens) (O94782 whole entry, looked up): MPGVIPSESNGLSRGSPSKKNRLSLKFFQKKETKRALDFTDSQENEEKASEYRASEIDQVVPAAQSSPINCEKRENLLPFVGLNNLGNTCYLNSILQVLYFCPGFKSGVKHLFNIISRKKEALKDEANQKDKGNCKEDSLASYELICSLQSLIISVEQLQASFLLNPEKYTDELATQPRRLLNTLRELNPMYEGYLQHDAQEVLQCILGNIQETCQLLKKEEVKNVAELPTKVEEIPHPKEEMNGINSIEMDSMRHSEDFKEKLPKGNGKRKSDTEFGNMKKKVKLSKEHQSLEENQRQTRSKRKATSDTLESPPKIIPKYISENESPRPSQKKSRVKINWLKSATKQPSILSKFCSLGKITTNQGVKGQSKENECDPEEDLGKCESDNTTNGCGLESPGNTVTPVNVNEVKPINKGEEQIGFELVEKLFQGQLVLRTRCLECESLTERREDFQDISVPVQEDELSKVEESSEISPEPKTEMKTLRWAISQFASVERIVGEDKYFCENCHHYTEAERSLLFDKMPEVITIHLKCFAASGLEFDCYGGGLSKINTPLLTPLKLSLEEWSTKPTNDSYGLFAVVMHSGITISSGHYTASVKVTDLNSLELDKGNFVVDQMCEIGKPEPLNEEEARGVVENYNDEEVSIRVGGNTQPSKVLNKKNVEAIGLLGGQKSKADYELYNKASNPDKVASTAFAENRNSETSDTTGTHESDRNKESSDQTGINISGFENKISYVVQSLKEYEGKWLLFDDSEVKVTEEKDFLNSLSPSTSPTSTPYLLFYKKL

The mark [18] stands for this setting: measured here: cell count channel max response.
Where [19] appears, read: measured here: lipid channel max response.

Several values for one entry are separate records, joined by “and”; a condition that tells them apart may be missing. Equal entries are not always repeated. Results filed as inconclusive are left out. Activity calls are given as the source filed them. Unless noted, calls come from the whole dose curve; as a rule, active = well fitted curve in either direction with a large enough effect (not every such curve was filed as active); inconclusive = small, poorly fitted or top-dose-only effect, or another doubt; inactive = flat fitted curve, though single readings scatter.

Sequence of Cytochrome P450 1A2 (Homo sapiens) (P05177 whole entry, looked up): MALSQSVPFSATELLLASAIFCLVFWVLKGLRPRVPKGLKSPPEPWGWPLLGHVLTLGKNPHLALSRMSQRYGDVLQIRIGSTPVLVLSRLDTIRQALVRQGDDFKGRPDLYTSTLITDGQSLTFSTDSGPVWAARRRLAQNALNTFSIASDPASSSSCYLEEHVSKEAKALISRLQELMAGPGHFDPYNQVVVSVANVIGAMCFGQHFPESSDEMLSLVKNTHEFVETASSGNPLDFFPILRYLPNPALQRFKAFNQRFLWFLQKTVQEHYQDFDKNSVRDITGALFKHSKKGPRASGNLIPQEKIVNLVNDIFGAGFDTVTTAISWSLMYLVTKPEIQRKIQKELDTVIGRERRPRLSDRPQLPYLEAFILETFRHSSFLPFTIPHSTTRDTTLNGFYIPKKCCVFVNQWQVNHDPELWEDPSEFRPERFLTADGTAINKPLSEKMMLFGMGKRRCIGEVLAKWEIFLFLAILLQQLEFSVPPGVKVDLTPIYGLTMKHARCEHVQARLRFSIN
Sequence of Luciferin 4-monooxygenase (Photinus pyralis) (P08659 whole entry, looked up): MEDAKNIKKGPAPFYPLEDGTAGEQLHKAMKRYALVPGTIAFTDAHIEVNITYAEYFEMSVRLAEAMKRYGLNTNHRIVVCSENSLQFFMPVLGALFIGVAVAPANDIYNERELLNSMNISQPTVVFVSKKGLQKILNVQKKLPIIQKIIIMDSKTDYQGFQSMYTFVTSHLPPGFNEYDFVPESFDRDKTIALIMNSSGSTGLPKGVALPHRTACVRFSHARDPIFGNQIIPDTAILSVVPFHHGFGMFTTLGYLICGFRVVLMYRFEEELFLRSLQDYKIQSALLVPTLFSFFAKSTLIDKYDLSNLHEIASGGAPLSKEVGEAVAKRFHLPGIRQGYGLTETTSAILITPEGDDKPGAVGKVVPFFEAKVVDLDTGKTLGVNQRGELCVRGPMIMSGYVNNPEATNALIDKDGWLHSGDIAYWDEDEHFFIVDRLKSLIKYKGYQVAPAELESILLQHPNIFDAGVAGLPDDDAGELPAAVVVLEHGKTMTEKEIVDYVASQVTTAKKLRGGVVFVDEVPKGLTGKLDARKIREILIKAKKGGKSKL
Sequence of ATP-dependent 6-phosphofructokinase (Trypanosoma brucei brucei) (O15648 whole entry, looked up): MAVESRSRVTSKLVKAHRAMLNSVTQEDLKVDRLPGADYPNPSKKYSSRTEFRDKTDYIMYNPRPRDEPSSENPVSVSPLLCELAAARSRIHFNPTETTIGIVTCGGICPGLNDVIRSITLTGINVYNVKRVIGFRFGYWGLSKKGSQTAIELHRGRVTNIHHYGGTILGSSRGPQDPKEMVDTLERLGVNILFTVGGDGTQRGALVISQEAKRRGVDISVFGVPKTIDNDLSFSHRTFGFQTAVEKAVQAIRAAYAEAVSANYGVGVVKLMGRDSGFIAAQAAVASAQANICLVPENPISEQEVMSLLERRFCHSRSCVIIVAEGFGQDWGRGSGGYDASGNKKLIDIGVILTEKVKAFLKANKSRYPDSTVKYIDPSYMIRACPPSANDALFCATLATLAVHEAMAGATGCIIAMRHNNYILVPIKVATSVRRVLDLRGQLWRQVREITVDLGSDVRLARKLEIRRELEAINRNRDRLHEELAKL
Sequence of Pyruvate kinase PKM (Homo sapiens) (P14618 whole entry, looked up): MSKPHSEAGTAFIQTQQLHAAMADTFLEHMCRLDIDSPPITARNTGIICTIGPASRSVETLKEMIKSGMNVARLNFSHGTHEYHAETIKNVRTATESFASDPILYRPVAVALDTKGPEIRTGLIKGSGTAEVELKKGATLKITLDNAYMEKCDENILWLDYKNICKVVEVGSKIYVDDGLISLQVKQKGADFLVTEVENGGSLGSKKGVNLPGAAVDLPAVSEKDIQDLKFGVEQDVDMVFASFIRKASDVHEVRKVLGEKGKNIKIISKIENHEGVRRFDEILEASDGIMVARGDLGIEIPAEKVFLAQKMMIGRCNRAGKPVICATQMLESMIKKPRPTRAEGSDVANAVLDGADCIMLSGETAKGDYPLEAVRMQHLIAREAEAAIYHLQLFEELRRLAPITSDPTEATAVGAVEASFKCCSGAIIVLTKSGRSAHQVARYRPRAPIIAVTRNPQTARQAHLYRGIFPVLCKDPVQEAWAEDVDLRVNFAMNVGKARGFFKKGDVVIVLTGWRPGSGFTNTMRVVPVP
Sequence of Guanine nucleotide-binding protein G(i) subunit alpha-1 (Homo sapiens) (P63096 whole entry, looked up): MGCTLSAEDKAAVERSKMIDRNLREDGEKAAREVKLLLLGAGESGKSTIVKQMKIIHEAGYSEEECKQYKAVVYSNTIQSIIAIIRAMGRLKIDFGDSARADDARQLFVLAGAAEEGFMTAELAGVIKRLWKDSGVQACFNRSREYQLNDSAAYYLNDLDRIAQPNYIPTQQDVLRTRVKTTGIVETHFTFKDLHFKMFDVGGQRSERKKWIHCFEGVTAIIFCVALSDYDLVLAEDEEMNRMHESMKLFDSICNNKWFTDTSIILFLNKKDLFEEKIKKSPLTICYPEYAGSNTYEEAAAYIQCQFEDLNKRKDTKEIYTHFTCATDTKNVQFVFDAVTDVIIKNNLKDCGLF

Regarding `CC(=O)OCC1=C(C(=O)O)N2C(=O)[C@@H](NC(=O)CSc3ccncc3)[C@@H]2SC1`, the activity change, negative = inhibition was 9.51% (inactive) in test [1] (at 17.2 µM (top of the series)); 11% (inactive) in test [1] (at 38 µM (top of the series)); 7.12% (inactive) in test [3] (at 17.2 µM (top of the series)); 4.33% (inactive) in test [3] (at 38 µM (top of the series)); -4.27% (inactive) in test [13]. The Potency entry (in test [2]; in test [7]; in test [8]; in test [9]; with AS120; in the test with CP238) was “inactive” each time. Besides, the Potency entry in the test on FAB9 was “inactive”. Also, the activity, negative = inhibition was 8.61% (inactive) in test [4] (at 17.2 µM (top of the series)), -9.45% (inactive) in [4] (at 38 µM (top of the series)), -4.5% (inactive) in [16] (parasite line A) and -4.99% (inactive) in test [16] (parasite line B). The Potency in test [5] is > 46 µM (inactive) and > 20.6 µM (inactive); in test [6] it was > 46 µM (inactive) and > 20.6 µM (inactive). Also, the outcome in [10], in test [11], in [12], in test [14] and in [15] was inactive. In addition, the max response in test [13] (setting [18]) was -7.14%; in [13] (setting [19]), -13.2%.

Consider `O=C(C1CCCCC1)N1CC(=O)N2CCc3ccccc3[C@@H]2C1`, for which the activity change, negative = inhibition in [1] (at 17.2 µM (top of the series)) is 6.31% (inactive); in [1] (at 38 µM (top of the series)), -5.21% (inactive); in test [3] (at 17.2 µM (top of the series)), 3.18% (inactive); in [3] (at 38 µM (top of the series)), -8.74% (inactive); in test [13] it was 1.99% (inactive). Moreover, the Potency was 12.6 µM (active) and 10 µM (active) in test [2]; > 46 µM (inactive) and > 20.6 µM (inactive) in test [5]; > 46 µM (inactive) and > 20.6 µM (inactive) in test [6]. Also, the results for the activity, negative = inhibition in [4] (at 17.2 µM (top of the series)) and in test [4] (at 38 µM (top of the series)) were -1.88% (inactive) and -0.96% (inactive), respectively. The Potency result in test [7], in test [8] and in test [17] was “inactive” each time. Besides, the max response in test [13] (setting [18]) was found to be 3.5%; in test [13] (setting [19]) it was 8.95%. The molecule was called inactive in test [14] and in [15].
